According to PubChem BioAssay (EPA / NIEHS):
Active and inactive are the calls of the source. Rule for the calls: active = hit-call score of the fitted dose curve at least 0.9, where 1 is the maximum; inactive = score below 0.9.

Columns and labels:
[1] = CCTE_Padilla_ZF_Score.Position: CCTE's 144 Hour Post-fertilization zebrafish Assay Score for Position, Padilla Lab (AID 2284409)
Method in brief: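 Wild-type zebrafish embryos (with chorions) exposed singly from 6–8 hpf in sealed wells of Hanks' solution at 26C, rinsed at 5 dpf. At 6 dpf, blinded assessors scored abnormal water-column position by brightfield stereomicroscopy, relative to DMSO.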

[2] = CCTE_Padilla_ZF_Score.Living: CCTE's 144 Hour Post-fertilization zebrafish Assay Score for Viability, Padilla Lab (AID 2284410);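 note: larval death at 6 dpf judged by absent heartbeat or coagulation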
Method in brief: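 Mortality at 6 dpf, judged as absent heartbeat or coagulation by two blinded observers, after sealed static exposure beginning at 6–8 hpf at 26C. Larvae were rinsed free of chemical at 5 dpf, and activity was fitted relative to DMSO.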

[3] = CCTE_Padilla_ZF_Score.General: CCTE's 144 Hour Post-fertilization zebrafish Assay Score for General Malformation, Padilla Lab (AID 2284411)
Method in brief: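 Malformation, death and hatching were scored at 6 dpf by two blinded observers under a stereo microscope. Embryos were dosed singly from 6-8 hpf in sealed plates of 10% Hanks' at 26C and rinsed on 5 dpf; DMSO baseline.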

[4] = CCTE_Padilla_ZF_Score.Tail: CCTE's 144 Hour Post-fertilization zebrafish Assay Score for Tail Malformation, Padilla Lab (AID 2284414)
Method in brief: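 Tail malformations were scored at 6 dpf by two blinded assessors under a stereo microscope. Chorionated embryos had been exposed from 6-8 hpf in sealed wells of 10% Hanks' at 26 C, then rinsed free of chemical at 5 dpf.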

[5] = CCTE_Padilla_ZF_Score.Any: CCTE's 144 Hour Post-fertilization zebrafish Assay Score for Any Mortality or Malformation, Padilla Lab (AID 2284416)
Method in brief: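 Wild-type zebrafish embryos with chorions, one per well in 10% Hanks' from 6–8 hpf, dosed in sealed plates at 26 C, 14:10 h light:dark; rinsed at 5 dpf; blinded scoring at 6 dpf for death or malformation, versus DMSO.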

[6] = CCTE_Padilla_ZF_Score.Blood_pooling: CCTE's 144 Hour Post-fertilization zebrafish Assay Score for Blood Pooling, Padilla Lab (AID 2284415)
Method in brief: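 Blood pooling was scored at 6 dpf under a stereo microscope by two blinded assessors, fitted upward against DMSO. Single embryos were dosed at 6–8 hpf in 10% Hanks', kept sealed at 26C (14:10 h cycle) and rinsed at 5 dpf.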

[7] = tested on: TTR (gene 7276); assay: CCTE_GLTED_hTTR_0.125uM: CCTE's human Transthyretin (hTTR) Inhibition Assay, with 0.125uM TTR, Great Lakes Toxicology and Ecology Division (GLTED) Lab (AID 2284431);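 note: hits lower the fluorescence signal relative to DMSO baseline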
Method in brief: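 Probe-displacement format: chemicals competing for the T4 site release ANSA from 0.125uM TTR during a 2 h incubation, measured by fluorescence at 380 excitation and 475 emission.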

Measured: AC50

O=C(O)C(F)(F)C(F)(F)OC(F)(F)F
inactive: [1] | [2] | [3] | [4] | [5]

C=CC(=O)OCC(F)(F)C(F)(F)C(F)(F)C(F)(F)COC(=O)C=C
active: [2] 9.44 µM | [5] 4.38 µM
inactive: [1] | [3] | [4] | [6]

FC(F)(F)C(F)(F)C(F)(F)C(F)(F)CCI
inactive: [1] | [2] | [3] | [4] | [5]

O=C(O)C(F)(F)C(F)(F)C(F)(F)C(F)(F)F
inactive: [1] | [2] | [3] | [4] | [6] | [5]

O=C(O)C(F)(F)C(F)(F)C(F)(F)C(F)(F)C(F)(F)C(F)(F)C(F)(F)C(F)(F)Cl
inactive: [4]
active: [1] 70.4 µM | [2] 35.5 µM | [3] 16.7 µM | [5] 10 µM

FC(F)(F)C(F)(F)C(F)(F)C(F)(F)C(F)(F)C(F)(F)CC1CO1 (configuration not stated)
inactive: [1] | [2] | [3] | [4] | [5]

OCC(F)(F)C(F)(F)C(F)(F)F
inactive: [1] | [2] | [3] | [4] | [5]

O=C(Cl)C(F)(F)C(F)(F)C(F)(F)C(F)(F)C(F)(F)C(F)(F)C(F)(F)C(F)(F)F
active: [3] 11.4 µM | [5] 29.4 µM
inactive: [1] | [2] | [4]

O=C(O)C(F)(F)C(F)(F)C(F)(F)C(F)(F)C(F)(F)C(F)(F)C(F)(F)C(F)(F)C(F)(F)C(F)(F)C(F)(F)C(F)(F)C(F)(F)F
inactive: [1] | [2] | [3] | [4] | [6] | [5]

FC(F)(F)C(F)(F)C(F)(F)CI
inactive: [1] | [2] | [3] | [4] | [5]

O=C(O)C(F)(F)C(F)(F)C(F)(F)C(F)(F)C(F)(F)C(F)(F)C(F)(F)C(F)(F)C(F)(F)C(F)F
inactive: [1] | [4] | [6]
active: [2] 17.5 µM | [3] 15.8 µM | [5] 15 µM

FC(F)(F)C(F)(F)C(F)(F)C(F)(F)C(F)(F)CCI
active: [3] 54.7 µM | [5] 31.9 µM
inactive: [1] | [2] | [4] | [6]

OCC(F)(F)C(F)(F)C(F)(F)C(F)(F)C(F)(F)C(F)F
inactive: [1] | [2] | [3] | [4] | [5]

OCC(F)(F)C(F)(F)C(F)(F)C(F)(F)C(F)(F)C(F)(F)F
inactive: [1] | [3] | [4]
active: [2] 88 µM | [6] 93.7 µM | [5] 80.5 µM

O=S(=O)(OCC(F)F)C(F)(F)F
inactive: [1] | [2] | [3] | [4] | [6] | [5]

OCCCC(F)(F)C(F)(F)C(F)(F)F
inactive: [1] | [2] | [3] | [4] | [5]

C=CC(=O)OCC(F)(F)C(F)(F)C(F)(F)C(F)(F)C(F)(F)C(F)(F)C(F)(F)F
inactive: [1] | [2] | [3] | [4] | [5]

O=C(O)C(F)(F)C(F)(F)C(F)(F)F
inactive: [1] | [2] | [3] | [4] | [5]

FC(F)(F)C(F)(F)C(F)(F)C(F)(F)C(F)(F)C(F)(F)C(F)(F)C(F)(F)CCS
inactive: [1] | [2] | [3] | [4] | [5]

Oc1ccc(Nc2ccccc2)cc1
inactive: [3]

Cc1ccc(S(=O)(=O)NCl)cc1
active: [7] 44.5 µM

FC(F)(F)C(F)(F)C(F)(F)C(F)(F)C(F)(F)C(F)(F)C(F)(F)C(F)(F)F
inactive: [1] | [2] | [3] | [4] | [5]

O=P(O)(O)OCCC(F)(F)C(F)(F)C(F)(F)C(F)(F)C(F)(F)C(F)(F)F
inactive: [1] | [2] | [3] | [4] | [5]

CCCCCCS
inactive: [3]

O=C(O)C(F)(F)C(F)(F)F
inactive: [1] | [2] | [3] | [4] | [5]

CCCCC(CC)COP(=O)(O)OCC(CC)CCCC (configuration not stated)
active: [7] 5.44 µM

CCCCCCCCCCCCCCCC[N+](C)(C)Cc1ccccc1
inactive: [3]

NC(=O)C(F)(F)C(F)(F)C(F)(F)C(F)(F)F
inactive: [1] | [2] | [3] | [4] | [5]

C=CC(F)(F)C(F)(F)C(F)(F)C(F)(F)C(F)(F)C(F)(F)C(F)(F)C(F)(F)F
inactive: [1] | [2] | [3] | [4] | [5]

O=C(O)C(F)(OC(F)(F)C(F)(OC(F)(F)C(F)(OC(F)(F)C(F)(F)C(F)(F)F)C(F)(F)F)C(F)(F)F)C(F)(F)F (configuration not stated)
inactive: [1] | [2] | [3] | [4] | [5]
